Results from PubChem BioAssay (NCATS).
Where “and” joins values, the source holds several entries; their conditions need not be identical. Equal values may be shown once. Results filed as inconclusive are left out. Entries that show only a call come without a potency. Calls of active or inactive are those of the source. Unless noted, calls come from the whole dose curve; as a rule, active = well fitted curve in the direction sought with a large enough effect; inconclusive = small, poorly fitted or top-dose-only effect, or another doubt; inactive = no such curve, though single readings can be large; an effect the other way counts as inactive or inconclusive.

What was measured:
[1] = target: Mitogen-activated protein kinase 10 (Mus musculus) (UniProt Q61831); assay: JNK3 AlphaScreen Assay (AID 530; active = well fitted curve in either direction with a large enough effect, not every such curve was filed as active;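 note: kinase came from lysate of stimulated human HepG2 cells; signal reports phosphorylation of biotinylated GST-cJun 1-79 at Ser73 with 10 µM ATP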)
Summary of the method: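 Compound titrations were preincubated 15 minutes at room temperature with substrate, antibody and pre-activated JNK3-containing HepG2 lysate. Reactions were started with 10 uM ATP and stopped with EDTA-containing bead buffer for AlphaScreen detection.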

[2] = Cellular Toxicity (caspase-3) Jurkat (AID 655); details: Jurkat caspase-3 activation, luminescence; caspase-3 activation: at 92.2 µM (top of the series), DMSO = 0%, tamoxifen = 100%;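 note: cells exposed to compound for 16 h at 37 °C before reading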
Summary of the method: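 qHTS in human Jurkat T-cell leukemia line: 16 hr compound treatment at 37 °C, caspase-3/7 activity measured by Caspase-Glo luminescence. AC50 derived from Hill equation.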

[3] = Cellular Toxicity (caspase-3) BJ (AID 658);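 note: cells exposed to compound for 16 hours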
Summary of the method: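 Readout: Caspase-Glo 3/7 luminescence increase in BJ cells after 16 hr treatment at 37 °C. Staurosporine and tamoxifen served as positive controls; AC50 values came from Hill modelling of data normalized to DMSO and 10 uM staurosporine.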

[4] = Cell Viability - LYMP2-001 (AID 921); note: nearly all actives have a fitted effect of over 70% in size
Summary of the method: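 A lymphoblastoid cell line of human origin was treated with library compounds across a concentration series for 24 hours, and viable cell number was estimated from ATP-driven luciferase light output. Hill modeling gave AC50.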

[5] = MultiTox-Fluor Cytotoxicity Assay - LYMP1-002 - Live Cells (AID 955);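 note: cells exposed to compound for 16 hours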
Summary of the method: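 Human lymphoblastoid LYMP1-002 cells, 2500/well, treated 16 h at 37 C in complete medium. Live-cell protease activity via GF-AFC fluorescence (Ex/Em 405/510) after 60 min reagent incubation; AC50 from Hill fits.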

[6] = Cell Viability - LYMP2-005 (AID 967)
Summary of the method: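 Luciferase-based ATP quantitation served as the viability measure in human lymphoblastoid LYMP2-005 cells exposed to test compounds for 24 h at 37 C in complete culture medium. Potency (AC50) was obtained by fitting concentration-response curves with the Hill equation.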

[7] = Cell Viability - LYMP2-015 (AID 971); note: nearly all actives have a fitted effect of over 55% in size
Summary of the method: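 LYMP2-015 human lymphoblastoid cells (2500/well) in complete medium, compound-treated 24 h at 37 C; viability read as cellular ATP by CellTiter-Glo luminescence after 30 min at room temperature. AC50 from Hill-equation fits of qHTS concentration-response data.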

[8] = target: Thyroid hormone receptor beta (Homo sapiens) (UniProt P10828); assay: qHTS assay for small molecule agonists of thyroid hormone receptor beta signaling (AID 588545; calls by dose curve)
Summary of the method: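 Agonist activity was read as beta-lactamase CCF4 fluorescence (405 ex, 460/530 em), scaled between DMSO (0%) and 10 nM T3 (100%), then Hill-fitted for EC50 and efficacy. HEK 293 TR-UAS-bla cells in 2% charcoal/dextran FBS medium were exposed 18 h at 37 C.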

[9] = qHTS assay for small molecule antagonists of retinoid X receptor alpha signaling (AID 588546; active = well fitted inhibition curve with a large enough effect in the signal ratio, with a control signal flat, not every such curve was filed as active; the % refers to the signal ratio;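 note: cells stimulated with 9-cis-retinoic acid as agonist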); details: HEK293T RXRa-UAS-bla, beta-lactamase ratio, antagonist mode; measured here: W530 green channel, cytotoxicity proxy
Summary of the method: (§1)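 Beta-lactamase reporter inhibition, read as CCF4 fluorescence ratio (ex 405, em 460/530 nm) after 2 h at RT. HEK293T UAS-bla cells, 2500/well, were stimulated with 9-cis-RA at 500 or 100 nM final alongside test compound for 18 h at 37 C.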

[10] = target: Retinoic acid receptor RXR-alpha (Homo sapiens) (UniProt P19793); assay: as above; details: HEK293T RXRa-UAS-bla, beta-lactamase ratio, antagonist mode
Summary of the method: as §1

[11] = qHTS assay for small molecule disruptors of the mitochondrial membrane potential - 5 hr assay (AID 651755; calls by dose curve; note: nearly all actives have a fitted effect of over 40% in size)
Summary of the method: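 HepG2, 2,000 cells/well, overnight attach; cpd or DMSO 5 hr, 37C/5% CO2; Mito-MPS 30 min 37C; fluor 490/535 + 540/590 nm.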

[12] = qHTS assay for environmental chemicals that activate the Aryl hydrocarbon Receptor (AhR) signaling pathway (AID 651777); details: 1A2-DRE human hepatoma cells, luciferase, 24 h; activation: stronger effect = higher value; note: nearly all actives have a fitted effect of over 15% in size
Summary of the method: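 Human hepatoma 1A2-DRE cells stably carrying a DRE/CYP1A2 promoter–luciferase reporter, 1,200 cells/well, exposed to compound 24 hr at 37 C. Luciferase read by One-Glo luminescence after 30 min at room temperature; increased signal marks AhR activation.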

[13] = target: Nuclear receptor ROR-gamma (Homo sapiens) (UniProt P51449); assay: qHTS assay for small molecule antagonists of the retinoid-related orphan receptor gamma (ROR-gamma) signaling pathway (AID 651802);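 note: luciferase reporter luminescence driven by ROR response element; nearly all actives have a fitted effect of over 60% in size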
Summary of the method: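 CHO cells with TET-inducible ROR-gamma and RORE-luciferase reporter, dosed then doxycycline-induced. After 16 h at 37C, One-Glo luminescence read; decreased signal indicates antagonism.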

[14] = target: Nuclear receptor subfamily 1 group I member 2 (Rattus norvegicus) (UniProt Q9R1A7); assay: qHTS assay for small molecule activators of the rat pregnane X receptor (rPXR) signaling pathway (AID 651751; call rule not given here); details: rPXR reporter cells, luciferase (One-Glo), 24 h
[15] = qHTS assay for small molecule activators of the human pregnane X receptor (PXR) signaling pathway (AID 720659; call rule not given here)
[16] = Cellular Toxicity (caspase-3) MRC-5 (AID 659);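 note: cells exposed to compound for 16 h at 37 °C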
Summary of the method: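 Concentration-dependent caspase 3/7 activation is measured in human normal lung fibroblasts (MRC-5) following 16-hour treatment. AC50 values come from standard Hill-equation modeling of luminescence normalized to DMSO and 10 uM staurosporine.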

[17] = target: Cytochrome P450 3A4 (Homo sapiens) (UniProt P08684); assay: qHTS Assay for Inhibitors and Substrates of Cytochrome P450 3A4 (AID 884); note: nearly all actives have a fitted effect of over 50% in size; note: potency is the fitted concentration of half-maximal effect
Summary of the method: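 20 nM human CYP3A4 with 25 uM Luciferin-PPXE (at KM) in 200 mM KPO4, preincubated 10 min with compound; NADPH regeneration started a 60 min RT reaction. Luciferin detected by luminescence, normalized to 57 uM ketoconazole as full inhibition.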

[18] = MultiTox-Fluor Cytotoxicity Assay - LYMP1-001 - Live Cells (AID 947)
[19] = target: Voltage-gated inwardly rectifying potassium channel KCNH2 (Homo sapiens) (UniProt Q12809); assay: qHTS Assay for Small Molecule Inhibitors of the Human hERG Channel Activity (AID 588834);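 note: lower thallium flux fluorescence means stronger hERG block; nearly all actives have a fitted effect of over 50% in size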; note: potency is the fitted concentration of half-maximal effect
Summary of the method: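 Blockade is seen as reduced FluxOR thallium-flux fluorescence in U2OS cells expressing hERG from a BacMam construct, in Opti-MEM with 2% FCS. Concentration-response data fitted to the Hill equation for AC50.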

[20] = Cell Viability - Mesenchymal (AID 546);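 note: cells exposed to compound for 40 hours before reading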
Summary of the method: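 AC50 values reflect the drop in intracellular ATP in a human kidney mesenchymal line derived from normal glomeruli. Treatment lasts 40 hr at 37 °C in complete medium, and the signal comes from CellTiter-Glo luminescence.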

Sequence of Nuclear receptor subfamily 1 group I member 2 (Rattus norvegicus) (Q9R1A7 whole entry, looked up): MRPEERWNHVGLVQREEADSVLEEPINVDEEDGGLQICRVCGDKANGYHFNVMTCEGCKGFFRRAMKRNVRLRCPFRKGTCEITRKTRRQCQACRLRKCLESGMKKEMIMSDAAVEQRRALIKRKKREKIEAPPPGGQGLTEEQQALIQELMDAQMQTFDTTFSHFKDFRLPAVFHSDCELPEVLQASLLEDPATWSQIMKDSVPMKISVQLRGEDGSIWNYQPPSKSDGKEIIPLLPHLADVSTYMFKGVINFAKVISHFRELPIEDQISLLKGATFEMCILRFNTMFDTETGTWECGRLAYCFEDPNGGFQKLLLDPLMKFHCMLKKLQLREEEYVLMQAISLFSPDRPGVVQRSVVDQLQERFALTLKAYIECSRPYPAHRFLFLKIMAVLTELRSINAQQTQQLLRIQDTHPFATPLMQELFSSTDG
Sequence of Retinoic acid receptor RXR-alpha (Homo sapiens) (P19793 whole entry, looked up): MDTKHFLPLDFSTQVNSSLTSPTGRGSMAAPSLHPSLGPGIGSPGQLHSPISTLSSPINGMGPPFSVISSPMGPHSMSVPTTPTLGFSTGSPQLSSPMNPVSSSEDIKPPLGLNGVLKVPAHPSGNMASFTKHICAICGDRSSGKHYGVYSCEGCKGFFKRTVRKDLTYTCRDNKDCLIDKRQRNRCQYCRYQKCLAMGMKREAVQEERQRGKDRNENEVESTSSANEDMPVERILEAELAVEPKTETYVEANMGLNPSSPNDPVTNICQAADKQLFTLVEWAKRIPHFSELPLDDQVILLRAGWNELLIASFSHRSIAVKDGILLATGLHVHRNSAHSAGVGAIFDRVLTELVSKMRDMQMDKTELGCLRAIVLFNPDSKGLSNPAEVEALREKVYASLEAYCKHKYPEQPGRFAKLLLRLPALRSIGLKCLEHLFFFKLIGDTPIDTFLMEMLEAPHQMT
Sequence of Cytochrome P450 3A4 (Homo sapiens) (P08684 whole entry, looked up): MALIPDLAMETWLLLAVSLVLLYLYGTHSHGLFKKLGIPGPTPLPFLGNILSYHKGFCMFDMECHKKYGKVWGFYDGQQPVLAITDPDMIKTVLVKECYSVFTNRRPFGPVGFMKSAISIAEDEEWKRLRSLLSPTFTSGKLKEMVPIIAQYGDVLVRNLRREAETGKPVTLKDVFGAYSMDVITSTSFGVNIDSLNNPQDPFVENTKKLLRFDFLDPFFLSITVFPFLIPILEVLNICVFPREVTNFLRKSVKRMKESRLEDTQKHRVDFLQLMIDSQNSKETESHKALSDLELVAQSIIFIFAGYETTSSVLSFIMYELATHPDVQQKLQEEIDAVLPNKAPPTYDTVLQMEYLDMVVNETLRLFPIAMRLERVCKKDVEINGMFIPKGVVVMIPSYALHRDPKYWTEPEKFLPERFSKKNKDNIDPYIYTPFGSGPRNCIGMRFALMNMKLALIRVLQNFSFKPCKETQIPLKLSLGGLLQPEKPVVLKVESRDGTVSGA
Sequence of Nuclear receptor ROR-gamma (Homo sapiens) (P51449 whole entry, looked up): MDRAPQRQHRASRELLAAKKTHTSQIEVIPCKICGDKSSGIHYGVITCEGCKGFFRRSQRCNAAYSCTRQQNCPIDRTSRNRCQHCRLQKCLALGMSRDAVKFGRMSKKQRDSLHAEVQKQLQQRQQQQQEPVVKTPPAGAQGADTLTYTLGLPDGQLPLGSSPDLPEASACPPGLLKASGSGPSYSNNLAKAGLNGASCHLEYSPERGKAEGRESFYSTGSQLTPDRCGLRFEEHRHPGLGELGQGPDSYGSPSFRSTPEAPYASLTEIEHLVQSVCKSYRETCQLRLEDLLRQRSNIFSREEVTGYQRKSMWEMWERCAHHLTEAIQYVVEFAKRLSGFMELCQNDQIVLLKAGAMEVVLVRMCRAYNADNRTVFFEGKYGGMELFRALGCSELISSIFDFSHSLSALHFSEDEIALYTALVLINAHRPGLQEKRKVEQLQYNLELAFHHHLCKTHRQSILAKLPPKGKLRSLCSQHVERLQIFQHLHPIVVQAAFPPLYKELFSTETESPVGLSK
Sequence of Thyroid hormone receptor beta (Homo sapiens) (P10828 whole entry, looked up): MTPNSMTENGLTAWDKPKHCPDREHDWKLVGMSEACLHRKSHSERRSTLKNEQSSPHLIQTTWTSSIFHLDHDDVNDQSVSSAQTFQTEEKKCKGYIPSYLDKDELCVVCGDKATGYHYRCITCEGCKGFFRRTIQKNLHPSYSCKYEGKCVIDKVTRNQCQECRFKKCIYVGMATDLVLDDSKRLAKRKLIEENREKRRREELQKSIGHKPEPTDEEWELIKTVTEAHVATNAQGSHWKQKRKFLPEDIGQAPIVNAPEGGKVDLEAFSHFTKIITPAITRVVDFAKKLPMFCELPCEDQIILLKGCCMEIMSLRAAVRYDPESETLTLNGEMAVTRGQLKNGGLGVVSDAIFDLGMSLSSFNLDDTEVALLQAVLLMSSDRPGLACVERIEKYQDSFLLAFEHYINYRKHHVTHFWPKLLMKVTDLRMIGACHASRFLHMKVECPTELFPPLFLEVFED
Sequence of Voltage-gated inwardly rectifying potassium channel KCNH2 (Homo sapiens) (Q12809 whole entry, looked up): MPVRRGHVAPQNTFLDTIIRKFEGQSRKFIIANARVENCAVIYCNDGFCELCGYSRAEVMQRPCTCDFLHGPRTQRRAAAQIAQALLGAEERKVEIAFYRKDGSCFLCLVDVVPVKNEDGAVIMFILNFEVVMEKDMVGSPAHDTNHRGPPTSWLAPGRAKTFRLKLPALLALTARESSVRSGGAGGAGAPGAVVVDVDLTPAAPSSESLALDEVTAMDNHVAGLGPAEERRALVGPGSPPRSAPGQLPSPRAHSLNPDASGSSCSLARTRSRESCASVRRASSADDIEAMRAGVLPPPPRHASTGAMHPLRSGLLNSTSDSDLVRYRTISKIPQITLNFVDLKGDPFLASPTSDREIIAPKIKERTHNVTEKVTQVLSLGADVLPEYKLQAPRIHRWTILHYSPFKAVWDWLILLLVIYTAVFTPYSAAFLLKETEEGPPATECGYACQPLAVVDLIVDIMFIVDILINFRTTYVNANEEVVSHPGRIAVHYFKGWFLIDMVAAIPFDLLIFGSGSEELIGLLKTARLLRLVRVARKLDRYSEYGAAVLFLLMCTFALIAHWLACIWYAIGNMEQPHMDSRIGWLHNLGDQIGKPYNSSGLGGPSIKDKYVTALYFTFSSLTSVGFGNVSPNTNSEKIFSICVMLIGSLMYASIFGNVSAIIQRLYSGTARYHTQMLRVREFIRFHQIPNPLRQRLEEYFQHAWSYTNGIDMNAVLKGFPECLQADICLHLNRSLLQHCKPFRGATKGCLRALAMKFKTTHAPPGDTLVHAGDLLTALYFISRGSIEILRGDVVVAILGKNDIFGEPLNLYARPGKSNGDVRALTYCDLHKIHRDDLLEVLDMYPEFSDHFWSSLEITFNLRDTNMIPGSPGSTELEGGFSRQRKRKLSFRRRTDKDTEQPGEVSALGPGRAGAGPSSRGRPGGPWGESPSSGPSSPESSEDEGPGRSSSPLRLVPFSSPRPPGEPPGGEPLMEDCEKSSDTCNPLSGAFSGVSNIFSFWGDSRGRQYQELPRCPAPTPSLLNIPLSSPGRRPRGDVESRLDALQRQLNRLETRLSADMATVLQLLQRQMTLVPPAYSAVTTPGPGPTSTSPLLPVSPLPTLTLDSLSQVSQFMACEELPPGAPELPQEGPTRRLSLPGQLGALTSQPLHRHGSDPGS

| SMILES | Potency [1] | caspase-3 activation [2] | outcome [3] | Potency [4] | outcome [5] | Potency [6] | Potency [7] | Potency [8] | max response [9] | max response [10] | Potency [11] | activation [12] | Potency [13] | max response [14] | outcome [15] | outcome [16] | Potency [17] | outcome [18] | Potency [19] | Potency [20] |
| --- | --- | --- | --- | --- | --- | --- | --- | --- | --- | --- | --- | --- | --- | --- | --- | --- | --- | --- | --- | --- |
| Clc1ccc(C(Cl)(Cl)Cl)c(Cl)c1 | inactive | -1.19% (inactive) | inactive | inactive | inactive | inactive | inactive | inactive | -9.41% | 8.02% (inactive) | inactive | -1.61% (inactive) | inactive | -3.95% (inactive) | inactive |  |  |  |  |  |
| [O-][Cl+2]([O-])O | inactive | -0.446% (inactive) | inactive | inactive | inactive | inactive | inactive |  | -3.35% | -4.77% (inactive) | inactive | 0.0972% (inactive) |  | 2.81% (inactive) | inactive | inactive | inactive | inactive | inactive |  |
| O=[N+]([O-])c1cccc2c([N+](=O)[O-])cccc12 | inactive | 0.295% (inactive) |  | inactive | inactive | inactive | inactive | inactive | -12.9% | 7.28% (inactive) | inactive | 0.19% (inactive) | inactive | -2.66% (inactive) | inactive | inactive | inactive | inactive | inactive |  |
| O=C(Cl)OCc1ccccc1 | inactive | 0.751% (inactive) | inactive | inactive | inactive | inactive | inactive |  | -3.27% | -3.17% (inactive) | inactive | 0.249% (inactive) | inactive | 4.69% (inactive) | inactive | inactive | inactive | inactive | inactive | inactive |
| CCC[N+](=O)[O-] | inactive | -1.47% (inactive) |  | inactive | inactive | inactive | inactive | inactive |  |  | inactive | 1.28% (inactive) | inactive | 7.37% (inactive) | inactive |  | inactive | inactive | inactive | inactive |
| Nc1cc(Cl)ccc1Cl | inactive | 0.909% (inactive) |  | inactive | inactive | inactive | inactive | inactive | 1.78% | 3.06% (inactive) | inactive |  | inactive | 4.7% (inactive) | inactive | inactive | inactive | inactive | inactive | inactive |
| CC(C)(C)C(O)(CCc1ccc(Cl)cc1)Cn1cncn1 (stereo unspecified) | inactive | 2.58% (inactive) | inactive | inactive |  | inactive | inactive | inactive | 3% and 12.6% | -23.2% (inactive) and -32.6% (inactive) | inactive | 0.583% (inactive) and 1.83% (inactive) |  |  |  | inactive | 0.501 µM (active) | inactive | 20 µM (active) | inactive |
| CC(Cl)(Cl)Cl | inactive | -0.991% (inactive) |  | inactive | inactive | inactive | inactive | inactive | 0.916% and -3.55% | 5.12% (inactive) and 15.9% (inactive) | inactive | -0.393% (inactive) and 0.414% (inactive) | inactive | -1.71% (inactive) and -2.72% (inactive) | inactive | inactive | inactive | inactive | inactive | inactive |
| CC(C)(Cl)Cl | inactive |  | inactive |  |  | inactive | inactive | inactive | -1.69% | 3.57% (inactive) | inactive | 0.894% (inactive) |  | -1.57% (inactive) | inactive | inactive | inactive | inactive | inactive |  |
| Cc1ccc(N=C=O)cc1N=C=O | inactive | 0.0584% (inactive) | inactive |  | inactive | inactive | inactive | inactive | 4.82% and -6.24% | 6.03% (inactive) and 0.743% (inactive) |  |  | inactive | 5.64% (inactive) and 2.33% (inactive) | inactive |  | 15.8 µM (active) |  | inactive | inactive |
| Nc1ccc(Cl)c(Cl)c1 | inactive | 0.952% (inactive) | inactive | inactive |  | inactive | inactive | inactive | 2.84% | -9.29% (inactive) | inactive |  | inactive | 0.573% (inactive) | inactive |  |  |  | inactive | inactive |
| C=C(Cl)CSC(=S)N(CC)CC |  | 1.37% (inactive) | inactive |  | inactive | inactive | inactive | inactive | -2.71% | 1.31% (inactive) | inactive | 0.101% (inactive) | inactive | 1.65% (inactive) | inactive | inactive |  | inactive | 39.8 µM (active) | inactive |
| Cc1ccc(N)cc1C | inactive | 0.158% (inactive) | inactive |  | inactive | inactive | inactive | inactive | -3.11% | -2% (inactive) | inactive | 3.36% (inactive) | inactive |  | inactive | inactive | inactive | inactive | inactive | inactive |
| CCCCNC(=O)n1c(NC(=O)OC)nc2ccccc21 | inactive | 7.08% (inactive) | inactive | inactive | inactive | inactive | inactive | inactive | 3.99% | -15.6% (inactive) | inactive | 8.93% (inactive) and 9.96% (inactive) | inactive |  | inactive | inactive | inactive |  | inactive | inactive |
